# From paper PMC11006913
# Legend:
# Experiment in all cases: PBM; 200 nM protein, PBS
# Settings in all cases: dsDNA, one strand shown
# ALX3 [1] = biological target: ALX3 (Homo sapiens, UniProt O95076 139-225, N203Q)
# ALX3 [2] = biological target: ALX3 (Homo sapiens, UniProt O95076 139-225)
# ALX3 [3] = biological target: ALX3 (Homo sapiens, UniProt O95076 139-225, L168Q)
# ALX3 [4] = biological target: ALX3 (Homo sapiens, UniProt O95076 139-225, L168V)
# ALX3 [5] = biological target: ALX3 (Homo sapiens, UniProt O95076 139-225, N203S)
# Chain of ALX3 (Homo sapiens, UniProt O95076 139-225, N203S) (O95076 139-225 N203S): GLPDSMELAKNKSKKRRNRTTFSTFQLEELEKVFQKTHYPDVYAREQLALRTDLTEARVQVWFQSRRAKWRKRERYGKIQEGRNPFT
# PAX4 = biological target: T1, PAX4 (Homo sapiens, UniProt O43316 9-242, F177V)
# T1 sequence: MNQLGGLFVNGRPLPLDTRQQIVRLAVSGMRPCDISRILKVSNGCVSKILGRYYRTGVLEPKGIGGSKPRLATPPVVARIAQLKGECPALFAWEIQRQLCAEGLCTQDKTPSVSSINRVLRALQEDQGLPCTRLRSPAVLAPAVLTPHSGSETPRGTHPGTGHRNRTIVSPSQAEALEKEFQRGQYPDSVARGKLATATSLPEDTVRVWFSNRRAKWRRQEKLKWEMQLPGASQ
# HOXD13 [6] = biological target: HOXD13 (Homo sapiens, UniProt P35453 263-343, T313R)
# Chain of HOXD13 (Homo sapiens, UniProt P35453 263-343, T313R) (P35453 263-343 T313R): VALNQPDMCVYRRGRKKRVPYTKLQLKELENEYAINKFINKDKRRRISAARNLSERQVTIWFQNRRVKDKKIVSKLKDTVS
# HOXD13 [7] = biological target: HOXD13 (Homo sapiens, UniProt P35453 263-343)
# Chain of HOXD13 (Homo sapiens, UniProt P35453 263-343) (P35453 263-343): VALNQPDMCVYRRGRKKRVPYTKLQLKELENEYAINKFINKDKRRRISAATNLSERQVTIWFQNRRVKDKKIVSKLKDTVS
# Chain of ALX3 (Homo sapiens, UniProt O95076 139-225, L168V) (O95076 139-225 L168V): as the sequence (O95076 139-225 N203S) above, with L30V, S65N counted along it
# Chain of ALX3 (Homo sapiens, UniProt O95076 139-225, L168Q) (O95076 139-225 L168Q): as the sequence (O95076 139-225 N203S) above, with L30Q, S65N counted along it
# Chain of ALX3 (Homo sapiens, UniProt O95076 139-225) (O95076 139-225): as the sequence (O95076 139-225 N203S) above, with S65N counted along it
# Chain of ALX3 (Homo sapiens, UniProt O95076 139-225, N203Q) (O95076 139-225 N203Q): as the sequence (O95076 139-225 N203S) above, with S65Q counted along it
sequence,measurement,setting,value
CGCTCCCC,binding signal,ALX3 [1],"7.64 upbm affinity estimate (log intensity, higher = more binding, comparable within an allelic series)"
same,binding signal,ALX3 [2],"7.58 upbm affinity estimate (log intensity, higher = more binding, comparable within an allelic series)"
same,binding signal,ALX3 [3],"7.75 upbm affinity estimate (log intensity, higher = more binding, comparable within an allelic series)"
same,binding signal,ALX3 [4],"7.7 upbm affinity estimate (log intensity, higher = more binding, comparable within an allelic series)"
same,binding signal,ALX3 [5],"7.67 upbm affinity estimate (log intensity, higher = more binding, comparable within an allelic series)"
ATAATATA,binding signal,ALX3 [1],"8.66 upbm affinity estimate (log intensity, higher = more binding, comparable within an allelic series)"
same,binding signal,PAX4,"10.7 upbm affinity estimate (log intensity, higher = more binding, comparable within an allelic series)"
same,binding signal,ALX3 [5],"8.76 upbm affinity estimate (log intensity, higher = more binding, comparable within an allelic series)"
AGCGGGAC,binding signal,ALX3 [1],"7.69 upbm affinity estimate (log intensity, higher = more binding, comparable within an allelic series)"
same,binding signal,ALX3 [2],"7.54 upbm affinity estimate (log intensity, higher = more binding, comparable within an allelic series)"
same,binding signal,ALX3 [3],"7.62 upbm affinity estimate (log intensity, higher = more binding, comparable within an allelic series)"
same,binding signal,ALX3 [4],"7.69 upbm affinity estimate (log intensity, higher = more binding, comparable within an allelic series)"
same,binding signal,ALX3 [5],"7.73 upbm affinity estimate (log intensity, higher = more binding, comparable within an allelic series)"
CAGCACCC,binding signal,ALX3 [1],"7.8 upbm affinity estimate (log intensity, higher = more binding, comparable within an allelic series)"
same,binding signal,ALX3 [2],"7.73 upbm affinity estimate (log intensity, higher = more binding, comparable within an allelic series)"
same,binding signal,ALX3 [3],"7.75 upbm affinity estimate (log intensity, higher = more binding, comparable within an allelic series)"
same,binding signal,ALX3 [4],"7.68 upbm affinity estimate (log intensity, higher = more binding, comparable within an allelic series)"
same,binding signal,ALX3 [5],"7.8 upbm affinity estimate (log intensity, higher = more binding, comparable within an allelic series)"
GTTATGCA,binding signal,ALX3 [1],"8.13 upbm affinity estimate (log intensity, higher = more binding, comparable within an allelic series)"
same,binding signal,ALX3 [2],"9.19 upbm affinity estimate (log intensity, higher = more binding, comparable within an allelic series)"
same,binding signal,ALX3 [5],"8.22 upbm affinity estimate (log intensity, higher = more binding, comparable within an allelic series)"
ACGTTAGT,binding signal,ALX3 [1],"8.16 upbm affinity estimate (log intensity, higher = more binding, comparable within an allelic series)"
same,binding signal,ALX3 [2],"9.39 upbm affinity estimate (log intensity, higher = more binding, comparable within an allelic series)"
same,binding signal,ALX3 [5],"8.22 upbm affinity estimate (log intensity, higher = more binding, comparable within an allelic series)"
AGATTTTA,binding signal,ALX3 [1],"8.19 upbm affinity estimate (log intensity, higher = more binding, comparable within an allelic series)"
same,binding signal,ALX3 [2],"9.08 upbm affinity estimate (log intensity, higher = more binding, comparable within an allelic series)"
same,binding signal,ALX3 [5],"8.26 upbm affinity estimate (log intensity, higher = more binding, comparable within an allelic series)"
CATTTGCC,binding signal,ALX3 [1],"7.93 upbm affinity estimate (log intensity, higher = more binding, comparable within an allelic series)"
same,binding signal,ALX3 [2],"8.86 upbm affinity estimate (log intensity, higher = more binding, comparable within an allelic series)"
same,binding signal,ALX3 [5],"7.93 upbm affinity estimate (log intensity, higher = more binding, comparable within an allelic series)"
CACCGCCG,binding signal,ALX3 [1],"7.75 upbm affinity estimate (log intensity, higher = more binding, comparable within an allelic series)"
same,binding signal,ALX3 [2],"7.68 upbm affinity estimate (log intensity, higher = more binding, comparable within an allelic series)"
same,binding signal,ALX3 [3],"7.66 upbm affinity estimate (log intensity, higher = more binding, comparable within an allelic series)"
same,binding signal,ALX3 [4],"7.7 upbm affinity estimate (log intensity, higher = more binding, comparable within an allelic series)"
same,binding signal,ALX3 [5],"7.75 upbm affinity estimate (log intensity, higher = more binding, comparable within an allelic series)"
AATCATTC,binding signal,ALX3 [1],"8.14 upbm affinity estimate (log intensity, higher = more binding, comparable within an allelic series)"
same,binding signal,ALX3 [2],"10 upbm affinity estimate (log intensity, higher = more binding, comparable within an allelic series)"
same,binding signal,ALX3 [5],"8.17 upbm affinity estimate (log intensity, higher = more binding, comparable within an allelic series)"
CTTTTATA,binding signal,HOXD13 [6],"10.7 upbm affinity estimate (log intensity, higher = more binding, comparable within an allelic series)"
ATTTAAAT,binding signal,ALX3 [1],"8.56 upbm affinity estimate (log intensity, higher = more binding, comparable within an allelic series)"
same,binding signal,ALX3 [5],"8.68 upbm affinity estimate (log intensity, higher = more binding, comparable within an allelic series)"
ACCGCGGT,binding signal,ALX3 [1],"7.85 upbm affinity estimate (log intensity, higher = more binding, comparable within an allelic series)"
same,binding signal,ALX3 [2],"8.03 upbm affinity estimate (log intensity, higher = more binding, comparable within an allelic series)"
same,binding signal,ALX3 [3],"7.86 upbm affinity estimate (log intensity, higher = more binding, comparable within an allelic series)"
same,binding signal,ALX3 [4],"7.92 upbm affinity estimate (log intensity, higher = more binding, comparable within an allelic series)"
same,binding signal,ALX3 [5],"7.86 upbm affinity estimate (log intensity, higher = more binding, comparable within an allelic series)"
AGTTACAG,binding signal,ALX3 [1],"8.16 upbm affinity estimate (log intensity, higher = more binding, comparable within an allelic series)"
same,binding signal,ALX3 [2],"8.82 upbm affinity estimate (log intensity, higher = more binding, comparable within an allelic series)"
same,binding signal,ALX3 [5],"8.25 upbm affinity estimate (log intensity, higher = more binding, comparable within an allelic series)"
CTCATCAA,binding signal,ALX3 [1],"8.12 upbm affinity estimate (log intensity, higher = more binding, comparable within an allelic series)"
same,binding signal,ALX3 [2],"9.41 upbm affinity estimate (log intensity, higher = more binding, comparable within an allelic series)"
same,binding signal,ALX3 [5],"8.16 upbm affinity estimate (log intensity, higher = more binding, comparable within an allelic series)"
ATAACACG,binding signal,HOXD13 [6],"10.1 upbm affinity estimate (log intensity, higher = more binding, comparable within an allelic series)"
same,binding signal,HOXD13 [7],"10.7 upbm affinity estimate (log intensity, higher = more binding, comparable within an allelic series)"
